Screening results from PubChem.
The list is not random: actives were taken first. Their share in the collection is about 11%.
L3MBTL1 inh = blocks human L3MBTL1; Q9Y468; AlphaScreen L3MBTL1–H3K9me1 peptide binding; Potency, µM (highest dose often 57.1 µM), most hits filed as inhibitors; 230,000 compounds, 0.66% hits; note: nearly all actives have a fitted effect of over 60% in size
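AlphaScreen assay: L3MBTL1 (50 nM final) was preincubated 30 min at room temperature with biotinylated H3(1-15)K9me1 peptide (75 nM final), then 30 min with library compounds; streptavidin donor and nickel chelate acceptor beads (10 ug/mL final) added, 30 min dark.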
BAZ2B inh = inhibitors of human BAZ2B bromodomain. Potency, µM (titrated, usually from 114 µM), most hits filed as inhibitors. 360,000 compounds, 4.4% hits. Q9UIF8. AlphaScreen BAZ2B-H3K14Ac peptide displacement; note: nearly all actives have a fitted effect of over 60% in size
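In this displacement format the biotinylated H3(5-23) peptide acetylated at Lys14 serves as ligand at 50 nM, with BAZ2B at 50 nM in PBS pH 7.4 containing 0.01% Tween-20. Donor and acceptor beads are 10 ug/mL final.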
JMJD2A Tudor inh = JMJD2A Tudor domain (human) inhibition; O75164; AlphaScreen JMJD2A-Tudor / H3K4me3 peptide binding; Potency, µM (titrated, usually from 114 µM), usual class: inhibitors; 390,000 compounds, 4.4% hits; AID 504339; note: nearly all actives have a fitted effect of over 50% in size
G9a block = G9a (human) methyltransferase inhibition; Q96KQ7; G9a H3K9 monomethylation, AlphaScreen, 2 h; Potency, µM (titrated, usually from 102 µM), usual class: inhibitors; 350,000 compounds, 8.8% hits; AID 504332; note: nearly all actives have a fitted effect of over 75% in size
Target sequence (Q96KQ7 913-1193 limits assumed): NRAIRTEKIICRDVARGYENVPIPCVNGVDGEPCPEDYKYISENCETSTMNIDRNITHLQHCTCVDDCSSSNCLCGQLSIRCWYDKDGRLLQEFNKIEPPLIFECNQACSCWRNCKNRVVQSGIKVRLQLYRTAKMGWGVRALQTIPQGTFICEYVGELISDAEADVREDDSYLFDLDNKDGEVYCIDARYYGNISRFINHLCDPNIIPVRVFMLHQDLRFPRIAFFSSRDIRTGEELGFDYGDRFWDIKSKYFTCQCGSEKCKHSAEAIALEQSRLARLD
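Enzyme 20 nM + cpd, 15 min RT; add b-H3K9 pep 500 nM / SAM 20 uM; 2 h RT; anti-H3K9me1 Ab 0.5 ug/mL + SA donor / anti-rabbit acceptor beads 20 ug/mL each, 10 min; AlphaScreen read.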
HP1b chromo inh = inhibitors of HP1-beta chromodomain binding to methylated histone tails; P83916; AlphaScreen HP1-beta / biotin-H3K9me3 peptide binding; Potency, µM (series often up to 114 µM), hits mostly inhibitors; 390,000 compounds, 0.56% hits; AID 540317; note: nearly all actives have a fitted effect of over 70% in size
Target sequence (P83916 whole entry, looked up): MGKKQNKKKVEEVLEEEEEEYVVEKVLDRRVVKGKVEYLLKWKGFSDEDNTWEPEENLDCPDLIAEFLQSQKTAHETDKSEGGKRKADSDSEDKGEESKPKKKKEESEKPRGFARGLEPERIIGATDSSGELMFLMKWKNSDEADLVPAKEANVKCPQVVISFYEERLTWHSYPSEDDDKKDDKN
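Compound inhibition of the preformed complex between 50 nM HP1-beta and 50 nM biotinylated H3K9me3 peptide was read by AlphaScreen. Buffer was PBS pH 7.4 with 0.01% Tween-20. Incubations ran 30 min at room temperature, with 10 ug/mL donor/acceptor beads.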
Of the large screens only hits and unclear results are named; the others gave an inactive call. Calls come from the whole dose curve; as a rule, active = well fitted inhibition curve with a large enough effect; inconclusive = small, poorly fitted or top-dose-only effect; inactive = no such curve, though single readings can be large or run the other way.

COC(=O)Cc1c(C)[nH]n(-c2cc(Cl)cc(Cl)c2)c1=O	BAZ2B inh inconclusive, G9a block 40µM (no result: L3MBTL1 inh)
Cc1cc(=O)oc2cc(NC(=O)c3ccc(OC(F)F)cc3)ccc12	none (no result: L3MBTL1 inh)
CC1(C(O)(C#CC[N+]2(C)CCCCC2)c2ccccc2)CCCC1 (stereo unspecified)	BAZ2B inh inconclusive, JMJD2A Tudor inh inconclusive, G9a block inconclusive, HP1b chromo inh inconclusive
CC(Sc1nnc2n1CCCCC2)C(=O)Nc1ccc(S(N)(=O)=O)cc1 (stereo unspecified)	G9a block 44.7µM
Cc1c(-c2n[nH]c(=S)n2-c2ccc(C(F)(F)F)cc2)nnn1-c1ccccc1	JMJD2A Tudor inh inconclusive, G9a block 10µM
Cc1ccc2c(c1)NC(=O)C(CC(=O)NCCCN1CCc3ccccc3C1)O2 (stereo unspecified)	G9a block 50µM (no result: L3MBTL1 inh)
CCC1CC=CC2C1C(=O)N(Cc1ccccc1)C2c1ccoc1 (stereo unspecified)	none (no result: L3MBTL1 inh, BAZ2B inh, G9a block)
COc1ccc(N2CCN(C(=O)COC(=O)Cc3c(F)cccc3Cl)CC2)cc1	BAZ2B inh inconclusive, JMJD2A Tudor inh inconclusive, G9a block 50µM
CCc1ccccc1NC(=O)CCNS(=O)(=O)c1ccc2c(c1)CCCC(=O)N2	none (no result: L3MBTL1 inh)
CCOC(=O)c1cc(-c2ccc(OC)cc2)n(CCC(=O)Nc2cccc(C)c2C)c1C	none (no result: L3MBTL1 inh)
c1ccc(COC2CCCN(Cc3nc(-c4cnccn4)no3)C2)nc1 (stereo unspecified)	none (no result: G9a block)
COc1ccc(C2CC(=O)N3CN(Cc4ccco4)CSC3=C2C#N)cc1 (stereo unspecified)	BAZ2B inh inconclusive, JMJD2A Tudor inh 7.1µM, G9a block 0.89µM, HP1b chromo inh inconclusive
O=C(NC1CC1)c1ccc2nc(-c3ccco3)c(-c3ccco3)nc2c1	JMJD2A Tudor inh 20µM, HP1b chromo inh 22µM (no result: L3MBTL1 inh, BAZ2B inh, G9a block)
CCC(Cc1ccccc1)NC(=O)/C=C/c1ccco1 (stereo unspecified)	none
O=C(COCc1cc(-c2cccs2)on1)NCc1cccc(Cl)c1	none (no result: L3MBTL1 inh)
CCOc1ccccc1N1CC(C(=O)NCCc2ccc(S(N)(=O)=O)cc2)CC1=O (stereo unspecified)	none (no result: L3MBTL1 inh)
CC(C)=NNc1nc(-c2ccccc2)c(C)s1	G9a block 31.6µM, HP1b chromo inh inconclusive (no result: L3MBTL1 inh, BAZ2B inh)
Cc1cccc(-n2c(CCc3ccccc3)nnc2SCC(=O)c2ccccc2)c1	JMJD2A Tudor inh inconclusive, G9a block 1.8µM
CCC(C)NC(=O)C1CCC(CNS(=O)(=O)c2ccc(Cl)cc2)CC1 (stereo unspecified)	none (no result: L3MBTL1 inh)
Cc1cc2nnc(SCC(=O)Nc3cccc(S(=O)(=O)N4CCOCC4)c3)n2c2ccccc12	G9a block 50µM
CCC1(c2ccccc2)NC(=O)N(CC(=O)Nc2ccc(N3CCCC3)cc2C)C1=O (stereo unspecified)	BAZ2B inh 45µM, JMJD2A Tudor inh 45µM, G9a block 1.8µM, HP1b chromo inh inconclusive
CCN(CC)CCOC(=O)c1ccc(N/C=C(/C#N)c2nc(-c3cc4ccccc4oc3=O)cs2)cc1	JMJD2A Tudor inh inconclusive, G9a block 1.6µM, HP1b chromo inh 18µM (no result: L3MBTL1 inh)
CCOC(=O)C1(CCOC)CCN(Cc2cnc(-c3cccc(C)c3)nc2)CC1	G9a block 45µM
O=C(O)Cn1c(-c2ccccn2)nc2ccccc21	JMJD2A Tudor inh 50µM, G9a block inconclusive
COc1ccc(C(NC(=O)/C=C/c2ccco2)c2ccc(OC)cc2)cc1	BAZ2B inh 50µM, JMJD2A Tudor inh inconclusive, G9a block 8.9µM, HP1b chromo inh inconclusive
C=CCn1c(-c2ccoc2)n[nH]c1=S	BAZ2B inh inconclusive, JMJD2A Tudor inh 5.01µM, HP1b chromo inh inconclusive
O=c1[nH]c2c(s1)C(c1ccccc1)C1C3CCC(C3)C1S2 (stereo unspecified)	G9a block 45µM (no result: L3MBTL1 inh)
O=C(C1=C(O)C(=O)N(CCN2CCOCC2)C1c1ccc(Br)cc1)c1cc2ccccc2o1 (stereo unspecified)	BAZ2B inh inconclusive, G9a block inconclusive (no result: L3MBTL1 inh)
COc1cccc(NS(=O)(=O)c2cc(-c3cnc(C4CC4)o3)ccc2C)c1	G9a block inconclusive (no result: L3MBTL1 inh)
CCN(CC)c1ccc2nc3ccccc3[n+](CC)c2c1	L3MBTL1 inh 20µM, BAZ2B inh 39.8µM, JMJD2A Tudor inh inconclusive, G9a block 14.1µM, HP1b chromo inh inconclusive
CCCS(=O)(=O)N1CCN(Cc2ccc(OCc3ccccc3)c(OC)c2)CC1	JMJD2A Tudor inh 28µM, HP1b chromo inh inconclusive (no result: L3MBTL1 inh, BAZ2B inh, G9a block)
NC(=S)N=Nc1c(O)n(CCCl)c2ccc(Br)cc12	BAZ2B inh inconclusive
C#CCOCCOCCOCCNc1nc(N2CCN(C(=O)CCCCCCCCCCNC(=O)[C@H](CCCCN)n3cc(C)nn3)CC2)nc(N2CCN(C(=O)CCCCCCCCCCNC(=O)[C@@H]([C@H](C)CC)n3cc(CCCCCN)nn3)CC2)n1	BAZ2B inh 56.2µM (no result: JMJD2A Tudor inh, HP1b chromo inh)
O=C(Nc1cccc(S(=O)(=O)N2CCCCC2)c1)c1ccccn1	BAZ2B inh inconclusive, JMJD2A Tudor inh inconclusive, G9a block 5.6µM (no result: L3MBTL1 inh)
CCOCN(C(=O)Cn1cnc2cc(C)c(C)cc21)c1c(C)cccc1CC	none (no result: L3MBTL1 inh)
CCn1c(/C=C/N(C(C)=O)c2ccccc2)[n+](CCCS(=O)(=O)[O-])c2cc(Cl)c(Cl)cc21	none
C=CCN1C=CC=C/C1=C1\SC(=S)N(C)C1=O	BAZ2B inh inconclusive, G9a block inconclusive, HP1b chromo inh inconclusive (no result: L3MBTL1 inh)
COc1ccc(-n2c(-c3ccc(Br)cc3)n[nH]c2=S)cc1	JMJD2A Tudor inh 31.6µM
Cc1ccc(C)c(N2C(=O)c3cc(N4CCOCC4)c([N+](=O)[O-])cc3C2=O)c1	BAZ2B inh inconclusive, JMJD2A Tudor inh inconclusive, HP1b chromo inh inconclusive
O=C(CSc1nnc(Cc2cc(=O)[nH]c(=O)[nH]2)n1-c1ccc(F)cc1)NC1CCCC1	G9a block 79µM
C=CCn1c(SCC(=O)NCC2CCCO2)nc2scc(-c3ccco3)c2c1=O (stereo unspecified)	L3MBTL1 inh inconclusive, BAZ2B inh inconclusive, G9a block inconclusive
CSc1nsc(/C=C/Nc2ccc(C)cc2)c1C#N	BAZ2B inh inconclusive, G9a block 2.24µM (no result: L3MBTL1 inh)
COC(=O)c1ccc(Cl)cc1NC(=O)N1CCCn2nc(C)cc21	none (no result: L3MBTL1 inh)
CCCOc1ccc(/C(O)=C2/C(=O)C(=O)N(CCOC)C2c2cccnc2)cc1 (stereo unspecified)	G9a block inconclusive (no result: JMJD2A Tudor inh, HP1b chromo inh)
O=[N+]([O-])c1ccc(-c2cnc(SCc3ccccc3Cl)[nH]2)cc1	BAZ2B inh 31.6µM, JMJD2A Tudor inh inconclusive, G9a block 35.5µM, HP1b chromo inh inconclusive
CCSc1nnc(NC(=O)c2cccnc2)s1	none (no result: L3MBTL1 inh)
O=c1cc(CO)oc(CN2CCN(c3ccccc3)CC2)c1O	JMJD2A Tudor inh 50µM, G9a block 22µM
COc1cc(OC)c(NC(=O)C(CC(C)C)N2Cc3ccccc3C2=O)cc1Cl (stereo unspecified)	BAZ2B inh inconclusive, JMJD2A Tudor inh inconclusive, G9a block inconclusive (no result: L3MBTL1 inh)
CC[n+]1c(/C=C2/C=C(C)CC(C)C2)sc2ccccc21 (stereo unspecified)	BAZ2B inh inconclusive, JMJD2A Tudor inh 31.6µM, G9a block 7.94µM (no result: L3MBTL1 inh)
CCOC(=O)c1cc(C(=O)NNC(=O)c2cccc([N+](=O)[O-])c2)c(C)nc1C	none
CCCCC(CC)CNC(=O)CCCCCn1c(=O)[nH]c2ccsc2c1=O (stereo unspecified)	none (no result: L3MBTL1 inh)
Cc1ccc(NC(=O)CSc2nnc3[nH]c(=O)cc(-c4ccccc4)n23)cc1Cl	JMJD2A Tudor inh inconclusive (no result: L3MBTL1 inh)
CCOc1ccccc1NC(=O)N1CC(C)Oc2ccc(Cl)cc21 (stereo unspecified)	none (no result: L3MBTL1 inh)
Cc1nnc(SCC(=O)N(C)CC(=O)Nc2ccccc2Cl)s1	G9a block 50µM
